Pf Dd2 growth = blocks growth of Plasmodium falciparum Dd2 parasites | P. falciparum Dd2 growth, SYBR Green, 72 h; active compounds read low | activity change, % at 10 µM | 94,000 tested, 2.3% active | AID 1159554; in the data active means activity change below about -80%; inconclusive means no clear call, values can overlap the other calls
C diff growth = blocks growth of Clostridium difficile; 86,000 tested, 0.25% active; Clostridium difficile clinical isolate growth, OD600, 24 h; active compounds read low; AID 1259249; growth activity, negative = inhibition, % at 16 µg/mL (by protocol);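 active means mean growth activity at or below -80% and every replicate also at or below -80%; inconclusive means mean at or below -80% but some replicate above -80%; inactive means mean growth activity above -80%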
T cruzi growth-1 = T. cruzi proliferation inhibition. T. cruzi beta-gal in NIH3T3, GalScreen luminescence, 90 h. inhibition, % at 8.34 µM. 77,000 tested, 5.9% active. AID 624255;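 active means mean inhibition above about 93%, with at least 55% of replicates each passing it, limit read from the data, passing the limit was not always enough; inconclusive means only one of those two conditions holds; inactive means neither condition holds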
T cruzi growth-2 = Trypanosoma cruzi proliferation inhibition | inhibition, % at 8.35 µM | T. cruzi beta-gal in NIH3T3, GalScreen luminescence, 90 h | AID 651739 | shares compounds with T cruzi growth-1 | 5,600 tested, 72% active;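 active means mean replicate inhibition above about 95% and at least 55% of replicates individually reaching it, limit read from the data; inconclusive means only one of the two criteria is met; inactive means neither criterion is met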
T cruzi growth-3 = Trypanosoma cruzi proliferation inhibition; shares compounds with T cruzi growth-1; T. cruzi beta-gal in NIH3T3, GalScreen luminescence, 90 h; inhibition, % at 2.09 µM; 5,600 tested, 21% active; AID 651740;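 active means mean inhibition above about 95%, with at least 55% of replicates also reaching it, limit read from the data; inconclusive means meets just one of the two conditions; inactive means meets neither condition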
NIH3T3 tox = kills mouse NIH/3T3 fibroblasts. 5,600 tested, 14% active. cytotoxicity (signal decrease), % at 8.35 µM. shares compounds with T cruzi growth-1. NIH/3T3 viability, CellTiter-Glo ATP luminescence, 90 h;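 active means mean signal decrease across replicates above about 35% based on untreated-well scatter, with enough replicates individually passing, limit read from the data; inconclusive means no rule stated though some were filed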
3T3 cytotox 2 = kills mouse NIH/3T3 fibroblasts. shares compounds with T cruzi growth-1. 5,600 tested, 56% active. inhibition, % at 24.9 µM. NIH/3T3 viability, CellTiter-Glo ATP luminescence, 90 h;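 active means mean loss of cell viability signal at or above a set limit, and enough replicates individually reaching it; inconclusive means meets only the mean limit or only the replicate share; inactive means meets neither condition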
Of the large screens only hits and unclear results are named; the others gave an inactive call (follow-up assays come after a bar, where shown); ! = not confirmed by another sample. A selection: hits, their analogues and other compounds. The true share with any hit is near 6.7%.

CCS(=O)(=O)NCC[C@@H]1CC[C@@H](NC(=O)C2CC2)[C@@H](CO)O1	none (no result: T cruzi growth-1)
C[C@@H]1CN([C@H](C)CO)C(=O)Cc2cc(NC(=O)CCC(F)(F)F)ccc2O[C@@H]1CN(C)C(=O)Nc1ccc(C(F)(F)F)cc1	none
CC(C)CC#Cc1ccc2c(c1)O[C@@H](CN(C)Cc1ccccn1)[C@H](C)CN([C@H](C)CO)S2(=O)=O	T cruzi growth-1 123 | T cruzi growth-2 104 | T cruzi growth-3 inactive | NIH3T3 tox inactive | 3T3 cytotox 2 105
O=C(C1CCCC1)N1CC(=O)N2[C@H](CO)[C@H](c3ccc(C#CCc4ccccc4)cc3)[C@H]2C1	none (no result: T cruzi growth-1)
CN(C)C(=O)C[C@H]1C[C@H]2c3cc(NC(=O)C4CCC4)ccc3O[C@H]2[C@@H](CO)O1	none
C[C@@H]1CN([C@H](C)CO)C(=O)Cc2cc(NS(C)(=O)=O)ccc2O[C@H]1CN(C)Cc1ccc(C(=O)O)cc1	none
C[C@@H]1CCCCO[C@@H](CN(C)S(=O)(=O)c2ccccc2)[C@@H](C)CN([C@H](C)CO)C(=O)c2cc(NC(=O)Nc3ccc4c(c3)OCO4)ccc2O1	none
COc1ccc(C#Cc2cnc3c(c2)C(=O)N([C@H](C)CO)C[C@H](C)[C@H](CN(C)Cc2ccccc2)O3)cc1OC	none
C[C@H]1CN([C@@H](C)CO)C(=O)c2cccc(NS(=O)(=O)c3cn(C)cn3)c2O[C@@H]1CN(C)Cc1ccncc1	none (no result: T cruzi growth-1)
COc1ccc(S(=O)(=O)N(C)C[C@H]2Oc3c(NC(=O)c4cc(C)nn4C)cccc3C(=O)N([C@H](C)CO)C[C@@H]2C)cc1	none
C=C/C=C/[C@@H]1C(=C)CN2[C@H]1[C@H](Cc1ccccc1)OC(=O)[C@@H]2Cc1ccccc1	none (no result: Pf Dd2 growth, T cruzi growth-1)
COc1ccccc1S(=O)(=O)N(C)C[C@@H]1OCc2cn(nn2)CCCC(=O)N([C@@H](C)CO)C[C@@H]1C	none
C[C@H](CO)N1C[C@H](C)[C@@H](CN(C)CC2CCCCC2)Oc2ccc(NC(=O)Nc3ccccc3)cc2CC1=O	none (no result: T cruzi growth-1)
C[C@@H]1CN([C@@H](C)CO)C(=O)CCCn2cc(nn2)CO[C@H]1CN(C)S(=O)(=O)c1ccc2ccccc2c1	T cruzi growth-1 125! | T cruzi growth-2 inactive | T cruzi growth-3 inactive | NIH3T3 tox inactive | 3T3 cytotox 2 inactive
COc1ccc2c3c(n(C)c2c1)[C@H](CO)N(CC1CC1)CC31CCN(C(=O)CN2CCOCC2)CC1	none (no result: T cruzi growth-1)
COc1ccccc1-c1ccc2c(c1)O[C@H](CN(C)S(=O)(=O)c1ccc(F)cc1)[C@H](C)CN([C@@H](C)CO)S2(=O)=O	T cruzi growth-1 99.4 | T cruzi growth-2 95.0 | T cruzi growth-3 inactive | NIH3T3 tox inactive | 3T3 cytotox 2 46.9
CNC[C@@H]1OCCCC[C@@H](C)Oc2ccc(NS(=O)(=O)c3cccs3)cc2C(=O)N([C@@H](C)CO)C[C@H]1C	none
C[C@@H]1CN([C@H](C)CO)S(=O)(=O)c2ccc(-c3ccccc3F)cc2O[C@H]1CN(C)S(C)(=O)=O	none
C[C@@H]1CCCCO[C@@H](CN(C)C)[C@@H](C)CN([C@@H](C)CO)C(=O)c2cc(NC(=O)Nc3cccc4ccccc34)ccc2O1	none (no result: Pf Dd2 growth)
COc1ccc2c3c([nH]c2c1)[C@@H](CO)N(CC1CCOCC1)CC31CN(C(=O)c2ccc(F)cc2)C1	none (no result: T cruzi growth-1)
C[C@@H]1CN([C@H](C)CO)C(=O)Cc2cc(NC(=O)Nc3ccc(F)cc3)ccc2O[C@@H]1CN(C)S(=O)(=O)c1cn(C)cn1	none (no result: C diff growth)
COc1ccccc1C#Cc1ccc([C@@H]2[C@H]3CN(CCC(F)(F)F)CCCCN3[C@H]2CO)cc1	T cruzi growth-1 97.5 | T cruzi growth-2 96.8 | T cruzi growth-3 100.8 | NIH3T3 tox 61.5 | 3T3 cytotox 2 106.5
C[C@@H]1CCCCO[C@H](CN(C)S(=O)(=O)c2ccc(F)cc2)[C@@H](C)CN([C@@H](C)CO)C(=O)c2cc(NS(=O)(=O)c3ccccc3)ccc2O1	none
COc1ccc(NC(=O)N(C)C[C@@H]2OCCCC[C@@H](C)Oc3ccc(NC(=O)Nc4ccc(C(F)(F)F)cc4)cc3C(=O)N([C@@H](C)CO)C[C@@H]2C)cc1	none (no result: T cruzi growth-1)
C[C@@H]1CCCCO[C@@H](CN(C)C(=O)Nc2ccccc2)[C@@H](C)CN([C@H](C)CO)C(=O)c2cc(NS(=O)(=O)c3ccc(F)cc3)ccc2O1	none
C[C@H](CO)N1C[C@H](C)[C@H](CN(C)C(=O)Nc2ccc3c(c2)OCO3)OCCCC[C@H](C)Oc2ccc(NS(=O)(=O)c3ccc(Cl)cc3)cc2C1=O	T cruzi growth-1 97 | T cruzi growth-2 113 | T cruzi growth-3 inactive | NIH3T3 tox inactive | 3T3 cytotox 2 inactive
C[C@H]1CCCCO[C@H](CN(C)C(=O)Nc2ccc(C(F)(F)F)cc2)[C@@H](C)CN([C@@H](C)CO)C(=O)c2cc(NC(=O)NC3CCCCC3)ccc2O1	Pf Dd2 growth -87, T cruzi growth-1 109 | T cruzi growth-2 97 | T cruzi growth-3 107 | NIH3T3 tox inactive | 3T3 cytotox 2 inactive
OC[C@H]1[C@@H](c2ccc(/C=C/c3ccccc3)cc2)[C@@H]2CN(Cc3cncnc3)CCCCN12	T cruzi growth-1 102 | T cruzi growth-2 106 | T cruzi growth-3 inactive | NIH3T3 tox inactive | 3T3 cytotox 2 105
CO[C@H]1CN(C)C(=O)c2ccc(NC(C)=O)cc2OC[C@H](C)N(Cc2ccncc2)C[C@H]1C	none
CN(C)C(=O)c1cccc(-c2ccc([C@@H]3[C@@H](CO)N4CCCCN(S(C)(=O)=O)C[C@H]34)cc2)c1	none
C[C@H](CO)N1C[C@H](C)[C@@H](CN(C)CC2CC2)Oc2ccc(NC(=O)Cc3cn(C)c4ccccc34)cc2CC1=O	none
CCCC(=O)Nc1ccc2c(c1)C(=O)N(C)[C@H]1CC[C@H](CC(=O)NCc3ccccc3Cl)O[C@H]1CO2	none
Cc1ccc(S(=O)(=O)Nc2ccc3c(c2)C(=O)N([C@H](C)CO)C[C@H](C)[C@@H](CN(C)S(=O)(=O)c2ccccc2)OCCCC[C@H](C)O3)cc1	none
Cc1ccccc1S(=O)(=O)N1CC[C@H]2[C@H](CO)Nc3ccc(-c4ccc(F)cc4)cc3[C@H]21	none
C[C@@H]1CCCCO[C@@H](CN(C)Cc2ccccc2)[C@H](C)CN([C@H](C)CO)C(=O)c2cc(NC(=O)NC3CCCCC3)ccc2O1	T cruzi growth-1 inconclusive | T cruzi growth-2 107 | T cruzi growth-3 inactive | NIH3T3 tox inactive | 3T3 cytotox 2 100
C[C@@H]1CCCCO[C@@H](CN(C)C(=O)NC2CCCCC2)[C@H](C)CN([C@@H](C)CO)C(=O)c2cc(NC(=O)CCCN(C)C)ccc2O1	none
Cc1ccccc1-c1ccc2c(c1)O[C@@H](CN(C)C(=O)Nc1ccc(C(F)(F)F)cc1)[C@H](C)CN([C@H](C)CO)S2(=O)=O	T cruzi growth-1 101 | T cruzi growth-2 inactive | T cruzi growth-3 98 | NIH3T3 tox 51 | 3T3 cytotox 2 104
C[C@@H]1CCCCO[C@H](CN(C)Cc2ccc(Cl)c(Cl)c2)[C@H](C)CN([C@@H](C)CO)C(=O)c2cc(NC(=O)Nc3ccc(F)cc3)ccc2O1	Pf Dd2 growth -85, T cruzi growth-1 106 (no result: C diff growth) | T cruzi growth-2 99 | T cruzi growth-3 110 | NIH3T3 tox inactive | 3T3 cytotox 2 inconclusive
C[C@@H](NC(=O)C[C@H]1C[C@@H]2c3cc(NC(=O)CN(C)C)ccc3O[C@@H]2[C@@H](CO)O1)c1ccccc1	none
